Experimental findings from PubChem BioAssay AID1572 (National Center for Advancing Translational Sciences (NCATS), 2009) are described below.

The experiment in a line: Total Fluorescence Confirmation Counterscreen for Inhibitors of the Interaction of Thyroid Hormone Receptor and Steroid Receptor Coregulator 2. The procedure, abridged:
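Flags fluorescent or light-absorbing compounds: after 5 hr at ambient temperature, 0.6 uM TRbeta LBD plus 20 nM SRC2 Texas Red (1uM T3, 5% DMSO) read at 555/632 nm; TF = S + 2P from parallel and perpendicular channels.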

Records with an inconclusive call do not appear. Where a call stands in place of a potency, no number is given. Calls of active or inactive are those of the source. Calls come from the whole dose curve; as a rule, active = well fitted curve in either direction with a large enough effect; inconclusive = small, poorly fitted or top-dose-only effect; inactive = flat fitted curve, though single readings scatter.

For the compound `Nc1cccnc1Sc1cc(Cl)c(Cl)cc1Cl`, the Potency entry is “inactive”.
To `Nc1cc(N)c(OCC(F)(F)F)cc1OCC(F)(F)F` belongs “inactive”.
`COc1cc(C(c2c(C)[nH][nH]c2=O)c2c(C)[nH][nH]c2=O)ccc1OC(=O)c1ccccc1OC`: the Potency entry is “inactive”.
Next, `CCCc1cc(=O)[nH]c(=S)[nH]1`: “inactive”; `CC(=O)NC1N=C(C)N(c2ccccc2)C1=O` (stereo not drawn): “inactive”.
Regarding `CCOc1cc(C(c2c(C)[nH][nH]c2=O)c2c(C)[nH][nH]c2=O)ccc1OC(=O)c1cccc([N+](=O)[O-])c1`, the Potency entry was “inactive”.
With `CS(=O)(=O)c1ccc(C(=O)OCC(=O)NC23CC4CC(CC(C4)C2)C3)cc1[N+](=O)[O-]`, the Potency entry is “inactive”.
For `CCOC(=O)C(NC(=O)Nc1ccc(O)cc1)(c1ccccc1)C(F)(F)F` (stereo not drawn), the Potency result was “inactive”.
To `CCc1ccc2c(c1)c1nc(C)sc1n2CC` belongs “inactive”.
Turning to `CS(=O)(=O)c1ccc(C(=O)OCC(=O)NC(=O)C2CCCCC2)cc1[N+](=O)[O-]`, the Potency result was “inactive”.
To `Nc1cc(-c2ccncc2)c[nH]c1=O` belongs “inactive”; to `CCOc1ccc(NC(=O)C(c2ccccn2)N(C(=O)CCl)c2ccc(F)cc2)cc1` (stereo not drawn), “inactive”; to `O=C(Nc1nc2ccc(Cl)cc2s1)c1ccc(N2CCCCC2)c([N+](=O)[O-])c1`, “inactive”.
Regarding `Nc1c(C(=O)NCc2ccco2)c2nc3ccccc3nc2n1CCc1ccccc1`, the Potency entry is “inactive”.
As to `O=C1CCCC(O)=C1N=Nc1cccc(S(=O)(=O)N2CCOCC2)c1`, the Potency entry was “inactive”.
`Nc1cnccc1C(=O)O`: the Potency result is “inactive”.
Consider `CCC(C)NC(=O)COC(=O)c1csc2c1CCCC2` (stereo not drawn), for which the Potency entry is “inactive”.
On to `Cn1c(NNC(=O)c2c(F)cccc2F)cc(=O)n(C)c1=O`, for which the Potency result was “inactive”.
